An excerpt weighted towards active compounds, which were near 4% of everything screened.
Anthrax LF prot: anthrax lethal factor protease inhibition; inhibition, % at 10 µM; multiplex microsphere protease cleavage assay, LF; hit rate 0.12% among 360,000
BoNT A protease: BoNT A light chain protease inhibition. multiplex microsphere protease substrate cleavage, flow cytometry. inhibition, % at 10 µM. hit rate 0.17% among 360,000. AID 588499
BoNT-F LC inh: inhibitors of Botulinum neurotoxin F light chain protease; Multiplex microsphere protease cleavage assay, flow cytometry; inhibition, % at 10 µM; hit rate 0.22% among 360,000; AID 588497; in the data active = inhibition above about 35%, passing the limit was not always enough; inconclusive = no clear call, values can overlap the other calls
VHR inh abs: DUSP3 (human) phosphatase inhibition | hit rate 0.52% among 290,000 | P51452 | inhibition, % at 13.3 µM | AID 1654 | recombinant VHR phosphatase, pNPP absorbance; in the data active = inhibition above about 50%
Target sequence (P51452 whole entry, looked up): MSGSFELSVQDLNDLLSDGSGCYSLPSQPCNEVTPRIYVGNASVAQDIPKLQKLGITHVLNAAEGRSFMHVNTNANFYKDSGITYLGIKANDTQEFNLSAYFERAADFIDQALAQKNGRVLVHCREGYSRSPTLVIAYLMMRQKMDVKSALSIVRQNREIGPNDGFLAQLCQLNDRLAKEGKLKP
MazF activator: activators of E. coli MazEF toxin-antitoxin RNase; AID 504720; FAM/BHQ RNA-DNA oligo cleavage fluorescence, 5 h; hit rate 0.32% among 350,000; activation, % at 20 µM; in the data active = activation above about 50%
Target sequence (P0AE70 whole entry, looked up): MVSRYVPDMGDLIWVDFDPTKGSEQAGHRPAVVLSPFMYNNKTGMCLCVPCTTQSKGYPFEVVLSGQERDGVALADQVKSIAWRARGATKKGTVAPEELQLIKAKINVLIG
Bead autofluor: flagged as autofluorescent in microsphere protease counterscreen; fluorescence intensity (test concentration not listed); AID 624483; hit rate 3.1% among 360,000; compound autofluorescence counterscreen, microsphere flow cytometry; active compounds read high; in the data active = fluorescence intensity above about 16000; inconclusive = no clear call, values can overlap the other calls
Numbers stand for hits; – = inactive; ? = inconclusive; · = no result shown; + = active, no number. Cut-off read from the data, not from the text of the source, unless noted: active = inhibition above about 30%; inconclusive = no clear call, values can overlap the other calls; inactive = below that.

SMILES | Anthrax LF prot | BoNT A protease | BoNT-F LC inh | VHR inh abs | MazF activator | Bead autofluor
CC(=O)N(C(C)=O)c1c(N2CCCC2)c2ccccc2oc1=O | – | – | – | – | – | –
O=C(Nc1cccc(O)c1)c1cnn2cccnc12 | – | – | – | – | – | 19751
COCCCNC(=O)c1c(NC(=O)c2ccccc2Cl)n(Cc2ccccc2)c2nc3ccccc3nc12 | – | ? | – | – | – | 18554
Cc1ccsc1C1Nc2ccc3ncccc3c2C2=C1C(=O)CC(C)(C)C2 (stereo not drawn) | – | ? | – | – | – | 16347
Cc1ccc(CNC(=O)c2ccc[nH]2)cc1 | – | – | – | – | – | –
COc1ccc2cc(C#N)c(SCC(=O)N3CCCC3)nc2c1 | – | – | – | – | – | –
COc1ccc(-c2ccccc2C2=CC(=O)CC(C)(C)C2=O)cc1 | – | – | – | · | – | –
O=C(OCc1cnc(Cl)s1)c1ccccc1Cl | – | – | – | – | – | –
COc1cc(C2NC(=O)NC(C)=C2C(C)=O)cc(OC)c1OC (stereo not drawn) | – | – | – | – | – | –
Cc1c(N=Cc2cc(Br)cc(Br)c2O)cccc1C(=O)O | – | – | – | – | – | –
CCOc1ccc(N2C(=O)/C(=C/c3ccco3)C(=O)NC2=S)cc1 | – | – | 47.0 | – | – | –
CCC(C)[C@H](NC(=O)NCc1cccs1)C(=O)OC (stereo partly drawn) | – | – | – | – | – | –
CN(C(=S)NC(=O)c1ccccc1Br)C1CCCCC1 | – | – | – | – | – | 16560
CCSc1ccccc1C(=O)NCc1ccc2c(c1)OCO2 | – | – | – | – | – | 17574
CCOc1ccc(S(=O)(=O)NCc2ccccc2)cc1C(N)=O | – | – | – | – | – | –
CCn1nccc1C(=O)Nc1ccc(C)c(C)c1 | – | – | ? | – | – | –
O=C1C=C(NCC2CCCO2)C2(CCCCC2)O1 (stereo not drawn) | – | – | – | – | – | 19832
Cc1ccccc1Oc1ncnc2sccc12 | – | – | – | – | – | 18377
Cc1cc(C(=O)Nc2ccc(Cl)cc2)on1 | – | – | – | – | – | –
CC(C)(C)c1cc(C(=O)Nc2ccccc2)ccn1 | – | – | – | – | – | –
O=C(Nc1cccc2ncccc12)c1ccc(Cl)cc1 | – | – | – | – | 110.0 | –
O=C(NC1(C(=O)NC2CCCCC2)CCCCC1)c1ccc2c(c1)OCO2 | – | – | – | 51.6 | – | –
O=S(=O)(NCCSc1ccc(Cl)cc1)c1ccc(F)cc1 | – | – | – | – | – | 16419
COCCn1c(SCCN2CCOCC2)nc2c1c(=O)[nH]c(=O)n2C | – | – | – | 58 | – | –
CC1CC(C#N)N(N(C)C)C1=C(C#N)C#N (stereo not drawn) | – | – | – | – | – | –
SMILES | Anthrax LF prot | BoNT A protease | BoNT-F LC inh | VHR inh abs | MazF activator | Bead autofluor
O=[N+]([O-])c1ccccc1/C=N/N1CCN(Cc2ccccc2)CC1 | – | – | – | 58.3 | – | –
CC(=O)C(=Cc1ccc(O)cc1)C(C)=O | – | – | ? | – | – | –
COc1ccc(S(=O)(=O)CCC(=O)NCCc2ccc(C)cc2)cc1 | – | – | – | – | – | 16185
O=C(CCc1ccc(S(=O)(=O)NCc2ccccc2)cc1)NCc1ccc2c(c1)OCO2 | – | – | – | – | – | –
Cc1nc(-c2ccccc2)cc(N2CCCC2)n1 | – | ? | – | – | – | 23051
O=C(Cc1cccs1)N1CCC(c2nc3c(nnn3Cc3ccccc3)c(=O)[nH]2)CC1 | – | – | – | – | – | 20008
CCOCCCNC(=S)NNC(=O)CCn1nc(C)c(Br)c1C | – | – | – | – | – | 24089
CN1C(=O)C(C)(C)c2cc(S(=O)(=O)NCc3ccc(C(=O)NCc4ccco4)cc3)ccc21 | – | – | – | – | 140 | –
C=CCOC(=O)C1=C(C)N=C2SCCC(=O)N2C1c1ccc(OC(=O)c2ccco2)cc1 (stereo not drawn) | – | – | – | – | – | 23769
Cc1csc(NC(=O)C2C3C=CC(C3)C2C(=O)O)n1 (stereo not drawn) | – | ? | – | – | – | 21611
COc1ccccc1S(=O)(=O)Cc1ccc(C(=O)NCc2ccc(C)cc2)o1 | – | – | – | – | – | –
